Assay [1] concerns the target Tyrosine-protein kinase SYK (Homo sapiens) (UniProt P43405). The settings on record: at 1 µM.
Assay [2] deals with T1, Tyrosine-protein kinase Tec (Homo sapiens) (UniProt P42680).
T1 sequence (whole entry): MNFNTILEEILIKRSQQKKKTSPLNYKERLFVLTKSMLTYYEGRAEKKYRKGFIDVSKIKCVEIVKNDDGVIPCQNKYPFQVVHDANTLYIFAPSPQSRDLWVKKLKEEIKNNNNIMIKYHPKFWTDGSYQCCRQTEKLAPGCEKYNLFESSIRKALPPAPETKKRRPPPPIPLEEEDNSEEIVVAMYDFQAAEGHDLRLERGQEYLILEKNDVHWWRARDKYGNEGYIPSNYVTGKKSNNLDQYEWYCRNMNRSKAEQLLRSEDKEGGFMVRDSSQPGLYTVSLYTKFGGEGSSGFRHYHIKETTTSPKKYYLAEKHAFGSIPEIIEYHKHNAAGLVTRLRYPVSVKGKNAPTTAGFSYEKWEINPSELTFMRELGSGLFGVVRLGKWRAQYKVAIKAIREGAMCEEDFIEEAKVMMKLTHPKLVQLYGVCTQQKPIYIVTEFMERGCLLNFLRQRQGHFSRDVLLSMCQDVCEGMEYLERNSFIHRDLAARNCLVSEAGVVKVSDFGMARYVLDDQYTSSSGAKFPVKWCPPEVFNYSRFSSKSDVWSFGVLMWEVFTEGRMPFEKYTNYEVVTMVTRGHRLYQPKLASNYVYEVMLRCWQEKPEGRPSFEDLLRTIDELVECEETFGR
Particulars: at 0.1 µM.

In assay [3] the target is T1, Tyrosine-protein kinase Tec (Homo sapiens). The settings on record: at 1 µM.
Assay [4] addresses Angiopoietin-1 receptor (Homo sapiens) (UniProt Q02763). The settings on record: at 0.1 µM.
The target is the same in assay [5]. The settings on record: at 1 µM.
Assay [6] has as its target T2, Non-receptor tyrosine-protein kinase TNK1 (Homo sapiens) (UniProt Q13470).
T2 sequence (whole entry): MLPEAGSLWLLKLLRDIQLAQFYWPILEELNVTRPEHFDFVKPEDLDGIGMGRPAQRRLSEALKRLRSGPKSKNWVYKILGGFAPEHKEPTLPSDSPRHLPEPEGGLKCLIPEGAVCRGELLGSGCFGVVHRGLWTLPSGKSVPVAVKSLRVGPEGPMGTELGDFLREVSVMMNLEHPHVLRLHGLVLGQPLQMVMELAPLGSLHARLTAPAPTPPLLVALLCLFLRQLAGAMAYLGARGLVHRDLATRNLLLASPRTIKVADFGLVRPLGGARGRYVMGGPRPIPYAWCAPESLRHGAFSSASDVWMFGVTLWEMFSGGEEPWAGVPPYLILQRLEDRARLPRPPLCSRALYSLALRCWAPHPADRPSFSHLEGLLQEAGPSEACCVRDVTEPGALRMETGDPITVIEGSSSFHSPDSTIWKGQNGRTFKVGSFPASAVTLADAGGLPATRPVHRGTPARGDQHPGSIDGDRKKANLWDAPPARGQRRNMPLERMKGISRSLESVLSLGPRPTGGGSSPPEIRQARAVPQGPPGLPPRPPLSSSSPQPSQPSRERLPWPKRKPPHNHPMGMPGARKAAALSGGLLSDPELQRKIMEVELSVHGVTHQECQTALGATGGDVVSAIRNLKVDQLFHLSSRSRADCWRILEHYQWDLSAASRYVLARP
The settings on record: at 0.1 µM.

Assay [7] concerns the target T2, Non-receptor tyrosine-protein kinase TNK1 (Homo sapiens). Particulars: at 1 µM.
In assay [8] the target is Activated CDC42 kinase 1 (Homo sapiens) (UniProt Q07912). Particulars: at 0.1 µM.
The target is the same in assay [9]. Particulars: at 1 µM.
The target in assay [10] is High affinity nerve growth factor receptor (Homo sapiens) (UniProt P04629). Particulars: at 0.1 µM.
The target is the same in assay [11]. Particulars: at 1 µM.
Assay [12] concerns the target BDNF/NT-3 growth factors receptor (Homo sapiens) (UniProt Q16620). The settings on record: at 0.1 µM.
The target is the same in assay [13]. The settings on record: at 1 µM.
The target in assay [14] is NT-3 growth factor receptor (Homo sapiens) (UniProt Q16288). Particulars: at 0.1 µM.
Assay [15] has the same target. Particulars: at 1 µM.
The target in assay [16] is T3, Tyrosine-protein kinase TXK (Homo sapiens) (UniProt P42681).
T3 sequence (whole entry): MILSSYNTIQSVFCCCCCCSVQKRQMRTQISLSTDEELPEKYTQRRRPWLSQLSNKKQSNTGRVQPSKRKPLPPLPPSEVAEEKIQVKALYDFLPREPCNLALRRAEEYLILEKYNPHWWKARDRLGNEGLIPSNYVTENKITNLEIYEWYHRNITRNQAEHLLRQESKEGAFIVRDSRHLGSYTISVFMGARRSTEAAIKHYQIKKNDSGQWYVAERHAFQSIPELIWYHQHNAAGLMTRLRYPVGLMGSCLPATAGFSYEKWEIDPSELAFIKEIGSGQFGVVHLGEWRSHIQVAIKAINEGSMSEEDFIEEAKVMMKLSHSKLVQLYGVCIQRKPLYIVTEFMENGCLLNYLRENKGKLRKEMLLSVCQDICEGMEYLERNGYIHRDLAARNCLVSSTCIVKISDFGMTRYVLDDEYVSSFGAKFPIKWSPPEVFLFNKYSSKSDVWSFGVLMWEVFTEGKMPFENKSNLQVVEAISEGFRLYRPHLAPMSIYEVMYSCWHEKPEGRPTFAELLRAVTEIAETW
Particulars: at 0.1 µM.

In assay [17] the target is T3, Tyrosine-protein kinase TXK (Homo sapiens). Particulars: at 1 µM.
Assay [18] has as its target Non-receptor tyrosine-protein kinase TYK2 (Homo sapiens) (UniProt P29597). The settings on record: at 0.1 µM.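 Further: each value is a mean of the inhibition readings.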
Assay [19] addresses T4, Dual specificity protein kinase TTK (Homo sapiens) (UniProt P33981).
T4 sequence (whole entry): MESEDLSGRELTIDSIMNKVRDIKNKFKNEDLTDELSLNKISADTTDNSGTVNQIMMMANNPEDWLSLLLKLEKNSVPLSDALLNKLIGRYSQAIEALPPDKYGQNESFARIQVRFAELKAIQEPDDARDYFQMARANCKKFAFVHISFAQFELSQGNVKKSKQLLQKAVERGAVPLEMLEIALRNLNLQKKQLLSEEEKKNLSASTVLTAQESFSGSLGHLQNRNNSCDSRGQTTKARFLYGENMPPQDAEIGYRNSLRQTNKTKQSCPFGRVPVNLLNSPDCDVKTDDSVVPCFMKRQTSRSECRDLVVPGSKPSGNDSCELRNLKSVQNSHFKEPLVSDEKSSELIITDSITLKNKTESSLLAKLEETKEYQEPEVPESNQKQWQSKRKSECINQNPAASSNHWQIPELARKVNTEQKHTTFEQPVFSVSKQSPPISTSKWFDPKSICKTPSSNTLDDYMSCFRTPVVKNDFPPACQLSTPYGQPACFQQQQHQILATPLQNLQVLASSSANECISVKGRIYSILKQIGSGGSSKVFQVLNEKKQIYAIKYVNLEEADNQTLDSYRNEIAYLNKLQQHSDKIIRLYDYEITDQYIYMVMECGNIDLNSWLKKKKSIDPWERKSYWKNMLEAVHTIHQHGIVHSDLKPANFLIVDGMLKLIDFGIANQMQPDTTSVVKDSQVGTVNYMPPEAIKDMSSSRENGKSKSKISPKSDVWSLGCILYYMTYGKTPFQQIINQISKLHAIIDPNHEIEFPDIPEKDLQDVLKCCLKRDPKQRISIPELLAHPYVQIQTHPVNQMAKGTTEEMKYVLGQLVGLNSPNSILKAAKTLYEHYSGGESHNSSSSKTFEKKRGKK
Particulars: at 1 µM.

The target of assay [20] is T5, Aurora kinase A (Homo sapiens) (UniProt O14965).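 Further: each reported value is a mean percent inhibition of Aurora-A.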
T5 sequence (whole entry): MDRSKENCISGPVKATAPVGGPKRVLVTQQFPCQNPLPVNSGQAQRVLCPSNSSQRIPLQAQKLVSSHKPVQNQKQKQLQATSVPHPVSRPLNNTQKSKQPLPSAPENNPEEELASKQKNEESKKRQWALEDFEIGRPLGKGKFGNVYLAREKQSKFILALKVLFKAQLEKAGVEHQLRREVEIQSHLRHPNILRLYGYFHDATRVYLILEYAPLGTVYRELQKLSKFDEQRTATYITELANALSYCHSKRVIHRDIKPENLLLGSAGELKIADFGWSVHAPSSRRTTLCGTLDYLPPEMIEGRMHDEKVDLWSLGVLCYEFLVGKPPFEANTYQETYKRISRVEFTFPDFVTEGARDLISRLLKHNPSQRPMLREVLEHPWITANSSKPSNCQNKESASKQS
Particulars: at 0.1 µM.

NT-3 growth factor receptor (Homo sapiens), sequence (Q16288 32-839 limits assumed): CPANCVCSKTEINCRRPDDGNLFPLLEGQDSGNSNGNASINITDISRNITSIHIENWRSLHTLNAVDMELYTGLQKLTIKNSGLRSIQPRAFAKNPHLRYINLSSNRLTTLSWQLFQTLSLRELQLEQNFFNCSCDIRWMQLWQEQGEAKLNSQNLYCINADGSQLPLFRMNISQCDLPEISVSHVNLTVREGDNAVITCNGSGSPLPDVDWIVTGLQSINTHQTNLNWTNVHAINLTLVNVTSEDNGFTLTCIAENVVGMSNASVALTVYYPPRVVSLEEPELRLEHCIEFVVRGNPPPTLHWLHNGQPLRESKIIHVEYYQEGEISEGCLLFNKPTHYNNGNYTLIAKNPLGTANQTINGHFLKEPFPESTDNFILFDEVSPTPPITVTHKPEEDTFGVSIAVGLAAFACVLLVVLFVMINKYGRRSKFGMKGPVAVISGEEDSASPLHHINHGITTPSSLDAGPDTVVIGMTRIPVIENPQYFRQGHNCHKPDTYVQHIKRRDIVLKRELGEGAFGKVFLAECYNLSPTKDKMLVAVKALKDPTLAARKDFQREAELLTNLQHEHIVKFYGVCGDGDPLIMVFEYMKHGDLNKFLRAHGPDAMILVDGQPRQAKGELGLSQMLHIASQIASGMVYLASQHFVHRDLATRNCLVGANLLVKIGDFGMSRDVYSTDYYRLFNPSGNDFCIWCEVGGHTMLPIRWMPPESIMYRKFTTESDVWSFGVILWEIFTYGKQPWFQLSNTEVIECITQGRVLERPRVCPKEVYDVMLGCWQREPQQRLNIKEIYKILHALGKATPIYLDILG
Non-receptor tyrosine-protein kinase TYK2 (Homo sapiens), sequence (P29597 whole entry): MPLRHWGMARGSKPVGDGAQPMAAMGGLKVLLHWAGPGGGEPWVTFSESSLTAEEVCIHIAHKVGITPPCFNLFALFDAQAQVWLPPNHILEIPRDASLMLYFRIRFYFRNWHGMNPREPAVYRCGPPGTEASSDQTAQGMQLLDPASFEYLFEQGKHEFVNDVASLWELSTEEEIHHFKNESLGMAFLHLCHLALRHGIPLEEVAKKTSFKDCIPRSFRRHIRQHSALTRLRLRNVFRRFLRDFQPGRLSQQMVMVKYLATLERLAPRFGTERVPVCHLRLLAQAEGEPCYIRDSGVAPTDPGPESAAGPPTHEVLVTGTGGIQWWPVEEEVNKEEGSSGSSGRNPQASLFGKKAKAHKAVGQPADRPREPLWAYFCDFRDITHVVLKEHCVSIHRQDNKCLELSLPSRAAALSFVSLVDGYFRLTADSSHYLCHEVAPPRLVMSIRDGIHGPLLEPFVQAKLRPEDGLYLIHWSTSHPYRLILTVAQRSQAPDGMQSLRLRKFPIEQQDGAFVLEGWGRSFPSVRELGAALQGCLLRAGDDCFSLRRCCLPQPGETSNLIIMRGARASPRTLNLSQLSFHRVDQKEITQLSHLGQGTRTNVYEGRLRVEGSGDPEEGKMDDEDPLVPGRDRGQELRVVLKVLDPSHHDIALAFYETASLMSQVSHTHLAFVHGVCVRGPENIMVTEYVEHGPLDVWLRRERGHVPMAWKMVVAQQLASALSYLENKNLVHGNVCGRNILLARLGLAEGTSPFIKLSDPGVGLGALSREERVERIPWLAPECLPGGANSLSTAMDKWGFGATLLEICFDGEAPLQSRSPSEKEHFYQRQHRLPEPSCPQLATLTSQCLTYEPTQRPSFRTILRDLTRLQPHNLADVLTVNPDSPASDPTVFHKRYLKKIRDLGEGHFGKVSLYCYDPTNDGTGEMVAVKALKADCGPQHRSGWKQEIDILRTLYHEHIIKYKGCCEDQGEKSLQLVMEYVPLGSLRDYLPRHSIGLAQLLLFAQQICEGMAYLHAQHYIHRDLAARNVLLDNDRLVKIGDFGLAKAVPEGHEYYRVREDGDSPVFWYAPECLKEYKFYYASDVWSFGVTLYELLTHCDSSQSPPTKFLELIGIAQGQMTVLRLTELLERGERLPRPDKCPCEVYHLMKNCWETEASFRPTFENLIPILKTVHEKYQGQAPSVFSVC
Angiopoietin-1 receptor (Homo sapiens), sequence (Q02763 whole entry): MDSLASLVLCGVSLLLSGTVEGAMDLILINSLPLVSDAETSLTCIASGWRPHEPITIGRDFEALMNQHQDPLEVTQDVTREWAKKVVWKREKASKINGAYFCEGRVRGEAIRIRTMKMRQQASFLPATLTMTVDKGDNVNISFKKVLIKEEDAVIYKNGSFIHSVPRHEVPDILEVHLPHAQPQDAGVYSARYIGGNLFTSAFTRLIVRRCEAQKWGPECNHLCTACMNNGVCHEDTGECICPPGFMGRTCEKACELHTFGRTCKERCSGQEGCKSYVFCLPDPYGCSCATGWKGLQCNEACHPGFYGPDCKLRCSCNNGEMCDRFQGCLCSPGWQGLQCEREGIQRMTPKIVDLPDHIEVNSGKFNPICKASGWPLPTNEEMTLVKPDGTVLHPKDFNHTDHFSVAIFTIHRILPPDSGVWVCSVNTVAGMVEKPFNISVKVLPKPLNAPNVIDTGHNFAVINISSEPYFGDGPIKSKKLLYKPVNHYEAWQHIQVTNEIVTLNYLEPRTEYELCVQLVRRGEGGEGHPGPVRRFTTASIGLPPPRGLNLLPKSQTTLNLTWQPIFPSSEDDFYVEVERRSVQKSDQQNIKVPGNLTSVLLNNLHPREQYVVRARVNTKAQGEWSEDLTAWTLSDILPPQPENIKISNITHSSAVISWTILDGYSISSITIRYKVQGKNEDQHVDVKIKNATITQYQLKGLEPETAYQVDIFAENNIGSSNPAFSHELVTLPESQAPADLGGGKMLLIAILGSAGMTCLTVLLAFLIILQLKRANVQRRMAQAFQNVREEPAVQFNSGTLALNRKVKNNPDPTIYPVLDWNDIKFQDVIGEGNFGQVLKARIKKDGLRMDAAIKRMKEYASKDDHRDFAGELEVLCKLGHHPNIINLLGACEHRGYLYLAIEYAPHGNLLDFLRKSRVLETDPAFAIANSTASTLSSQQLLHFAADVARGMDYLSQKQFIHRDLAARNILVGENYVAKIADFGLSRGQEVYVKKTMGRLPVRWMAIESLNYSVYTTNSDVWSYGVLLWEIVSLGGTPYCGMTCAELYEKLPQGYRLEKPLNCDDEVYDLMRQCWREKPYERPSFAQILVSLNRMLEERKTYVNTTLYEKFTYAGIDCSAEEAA
Activated CDC42 kinase 1 (Homo sapiens), sequence (Q07912 whole entry, looked up): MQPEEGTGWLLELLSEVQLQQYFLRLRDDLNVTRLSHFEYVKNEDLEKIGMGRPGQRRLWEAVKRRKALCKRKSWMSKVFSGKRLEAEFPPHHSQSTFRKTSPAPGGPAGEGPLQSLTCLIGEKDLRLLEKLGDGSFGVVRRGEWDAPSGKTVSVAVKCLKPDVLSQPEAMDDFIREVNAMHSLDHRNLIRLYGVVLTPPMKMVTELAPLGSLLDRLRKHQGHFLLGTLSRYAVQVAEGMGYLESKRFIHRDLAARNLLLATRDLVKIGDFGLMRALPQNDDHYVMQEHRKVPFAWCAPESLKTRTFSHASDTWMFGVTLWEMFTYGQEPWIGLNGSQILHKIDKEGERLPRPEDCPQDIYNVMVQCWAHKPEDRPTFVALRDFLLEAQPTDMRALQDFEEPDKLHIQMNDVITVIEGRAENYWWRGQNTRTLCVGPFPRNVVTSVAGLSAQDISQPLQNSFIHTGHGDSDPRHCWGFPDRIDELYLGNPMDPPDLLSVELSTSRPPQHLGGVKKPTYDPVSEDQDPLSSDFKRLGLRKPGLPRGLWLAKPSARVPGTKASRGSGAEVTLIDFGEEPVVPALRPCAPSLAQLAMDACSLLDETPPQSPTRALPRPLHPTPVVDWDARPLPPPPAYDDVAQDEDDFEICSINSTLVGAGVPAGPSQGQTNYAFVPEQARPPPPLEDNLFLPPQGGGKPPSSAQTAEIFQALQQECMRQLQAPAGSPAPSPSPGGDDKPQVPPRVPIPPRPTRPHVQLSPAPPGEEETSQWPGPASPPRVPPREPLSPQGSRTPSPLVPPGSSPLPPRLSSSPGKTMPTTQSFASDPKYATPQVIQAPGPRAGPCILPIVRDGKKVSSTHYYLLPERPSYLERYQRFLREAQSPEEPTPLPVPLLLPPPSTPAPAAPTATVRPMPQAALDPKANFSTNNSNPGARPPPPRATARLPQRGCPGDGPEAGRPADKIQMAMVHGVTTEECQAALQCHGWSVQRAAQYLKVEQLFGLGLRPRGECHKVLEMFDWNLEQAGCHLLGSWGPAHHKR
BDNF/NT-3 growth factors receptor (Homo sapiens), sequence (Q16620 32-822 limits assumed): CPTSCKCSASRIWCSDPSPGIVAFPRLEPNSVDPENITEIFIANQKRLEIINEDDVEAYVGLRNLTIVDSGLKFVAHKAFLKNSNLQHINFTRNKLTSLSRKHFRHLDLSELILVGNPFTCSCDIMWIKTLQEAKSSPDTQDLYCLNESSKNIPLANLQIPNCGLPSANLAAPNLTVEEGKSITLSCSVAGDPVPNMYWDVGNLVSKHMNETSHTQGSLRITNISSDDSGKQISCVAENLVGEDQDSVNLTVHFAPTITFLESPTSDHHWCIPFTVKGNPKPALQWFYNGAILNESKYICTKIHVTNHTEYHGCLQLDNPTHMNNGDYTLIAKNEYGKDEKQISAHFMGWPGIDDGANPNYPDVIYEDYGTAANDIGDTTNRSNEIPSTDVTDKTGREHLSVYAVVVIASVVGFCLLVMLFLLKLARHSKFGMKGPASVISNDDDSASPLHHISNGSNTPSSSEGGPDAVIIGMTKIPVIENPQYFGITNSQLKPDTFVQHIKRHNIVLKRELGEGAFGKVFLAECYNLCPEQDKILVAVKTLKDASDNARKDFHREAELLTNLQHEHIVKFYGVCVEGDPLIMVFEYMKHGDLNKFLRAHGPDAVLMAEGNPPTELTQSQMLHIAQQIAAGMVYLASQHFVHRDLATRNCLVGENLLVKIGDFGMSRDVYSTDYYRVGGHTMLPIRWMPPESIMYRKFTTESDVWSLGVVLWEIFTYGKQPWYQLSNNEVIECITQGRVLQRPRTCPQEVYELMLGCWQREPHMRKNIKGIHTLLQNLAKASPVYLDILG

Turning to `CCn1c(-c2nonc2N)nc2c(C#CC(C)(C)O)ncc(OCC3CCNCC3)c21`, the inhibition (in general, the change of the read-out against control, counted positive when it falls) in assay [1] was -0.6%; in [2], -0.71%; in assay [3] it was 0.43%; in assay [4], 0.65%; in [5], 3.85%; in [6], 1.75%. For the same molecule, the inhibition in assay [7] was 10.6%; in [8], 0.81%; in [9], 1.2%; in assay [10], 3.1%; in [11] it was 2.62%; in assay [12], 3.08%. Also, the inhibition was 1.98% in assay [13]; 3.15% in assay [14]; 3.69% in assay [15]; -1.16% in assay [16]; -1.53% in assay [17]; -1.24% in assay [18]. Also, the inhibition is 11.4% in assay [19] and -1.94% in assay [20].

With `COc1cc2c(cc1Nc1nc(Nc3ccsc3C(N)=O)c3cc[nH]c3n1)N(C(=O)CN(C)C)CCC2`, the inhibition was 11.2% in [1]; -0.19% in assay [2]; 4.36% in assay [3]; 6.04% in assay [4]; 10.5% in [5]; 32.3% in assay [6]. Also, the inhibition in [7] was 80.2%; in assay [8], 0.24%; in [9], 13.2%; in assay [12], -0.6%; in assay [13], 3.59%; in assay [14], -1.52%. The inhibition in assay [15] was 3.92%; in [16] it was -2.39%; in assay [17], -1.59%; in assay [18] it was -8.98%; in assay [19], 36.4%; in [20], 2.03%.

In the case of `COc1cccc(-n2ncc3c(N/N=C/c4ccncc4)ncnc32)c1`, the inhibition in [1] stood at 9.95%; in [2] it was 6.13%; in assay [3], 17.2%; in assay [4] it was 6.02%; in [5] it was 37.5%; in [6], 10.1%. For the same molecule, the inhibition was found to be 52.3% in assay [7]; 2.06% in assay [8]; 9.3% in assay [9]; 3.46% in assay [10]; 12.8% in assay [11]; 7.74% in [12]. Further, the inhibition in assay [13] is 37.6%; in assay [14] it was 8.44%; in assay [15], 36.9%; in assay [16], 4.8%; in [17] it was 18.6%; in assay [18], -2.74%. Besides, the inhibition was determined as 18.5% in assay [19] and 12.1% in [20].

For `COc1cccc(COc2cc(-n3cnc4ccccc43)sc2C(N)=O)c1`, the inhibition was -4.12% in assay [1]; -0.82% in assay [2]; 0.59% in assay [3]; -1.48% in [4]; 3.47% in assay [5]; 0.87% in assay [6]. Besides, the inhibition in [7] is 12.1%; in assay [8], -0.46%; in assay [9], 0.57%; in assay [10], -2.49%; in assay [11], -7.54%; in assay [12], -0.03%. Also, the inhibition in assay [13] is -0.8%; in assay [14], -2.79%; in assay [15] it was -1.55%; in assay [16] it was -1.73%; in assay [17] it was 2.43%; in assay [18] it was -1.93%. Also, the values for the inhibition in [19] and in assay [20] were 4.76% and 2.16%, respectively.

These data come from ChEMBL document CHEMBL1961873, “Compounds: GSK PKIS; Assays: Nanosyn kinase panel” (2012).
